From PubChem BioAssay
An excerpt weighted towards active compounds, which were near 9.8% of everything screened.
JMJD2E inh – qHTS Assay for Inhibitors of Human Jumonji Domain Containing 2E (JMJD2E); Lysine-specific demethylase 4E (Homo sapiens), B2RXH2; JMJD2E catalytic domain, FDH-coupled NADH fluorescence (FDH is formaldehyde dehydrogenase); Potency, µM (doses to about 57.1 µM), inactives show at the top dose activity change, negative = inhibition, actives largely listed as inhibitors; 1.6% of 230,000 active; active = well fitted inhibition curve with a large enough effect, not every such curve was filed as active; inconclusive = small, poorly fitted or top-dose-only effect, or another doubt; inactive = no such curve, though single readings can be large or run the other way;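 also: potency is read from the fitted curve at half-maximal effect; 0% = wells with enzyme and -100% = buffer wells without enzyme; nearly all actives have a fitted effect of over 50% in size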
ALDH1A1 block – qHTS Assay for Inhibitors of Aldehyde Dehydrogenase 1 (ALDH1A1). 7.3% of 220,000 active. Purified ALDH1A1, NADH fluorescence, propionaldehyde substrate. Aldehyde dehydrogenase 1A1 (Homo sapiens), P00352. Potency, µM (doses to about 75.3 µM), for inactives: top-dose activity, negative = inhibition, actives largely listed as inhibitors; active = well fitted inhibition curve with a large enough effect, not every such curve was filed as active; inconclusive = small, poorly fitted or top-dose-only effect, or another doubt; inactive = no such curve, though single readings can be large or run the other way;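 also: potency is read from the fitted curve at half-maximal effect; plate controls were no enzyme wells and a reference inhibitor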
Target sequence (P00352 whole entry, looked up): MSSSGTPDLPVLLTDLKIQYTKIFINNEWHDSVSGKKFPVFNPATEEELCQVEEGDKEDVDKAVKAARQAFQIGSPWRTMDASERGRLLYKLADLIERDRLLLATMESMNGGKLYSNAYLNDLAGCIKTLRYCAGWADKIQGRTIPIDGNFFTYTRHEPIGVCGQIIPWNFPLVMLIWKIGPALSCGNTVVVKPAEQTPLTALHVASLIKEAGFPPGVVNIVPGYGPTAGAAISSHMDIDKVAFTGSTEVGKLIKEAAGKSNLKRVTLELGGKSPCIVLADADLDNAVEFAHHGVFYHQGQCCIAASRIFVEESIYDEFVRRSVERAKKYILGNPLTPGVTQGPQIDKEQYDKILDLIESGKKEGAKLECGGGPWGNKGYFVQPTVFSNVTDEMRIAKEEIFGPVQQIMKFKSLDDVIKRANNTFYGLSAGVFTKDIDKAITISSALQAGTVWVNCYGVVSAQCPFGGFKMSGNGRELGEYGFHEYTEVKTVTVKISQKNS
HttQ103 aggreg – qHTS Multiplex Assay to Identify Dual Action Probes in a Cell Model of Huntington: Aggregate Formation (GFP); PC12 HttQ103-GFP aggregates, Acumen cytometry, 40 h; Potency, µM (series often up to 46.1 µM), for inactives: top-dose activity change, negative = inhibition, most hits filed as inhibitors; 1.1% of 220,000 active; also: potency is read from the fitted curve at half-maximal effect; % is scaled to controls: 0 for no effect and ±100 for the full control effect; nearly all actives have a fitted effect of over 60% in size
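Ecdysone-promoter PC12 model expressing HTT exon 1 Q103 fused to GFP, induced by tebufenozide at 100 nM final. Compounds titrated; aggregates sized 1–25 µm scored on a 488 nm laser cytometer.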
HPGD inh – qHTS Assay for Inhibitors of HPGD (15-Hydroxyprostaglandin Dehydrogenase); AID 894, 2007; 4.3% of 150,000 active; purified HPGD, NADH fluorescence kinetic, PGE2 substrate; Potency, µM, for inactives: at the top dose activity change, negative = inhibition, hits mostly inhibitors; 15-hydroxyprostaglandin dehydrogenase [NAD(+)] (Homo sapiens), P15428; active = well fitted inhibition curve with a large enough effect, not every such curve was filed as active; inconclusive = small, poorly fitted or top-dose-only effect, or another doubt; inactive = no such curve, though single readings can be large or run the other way; also: potency is read from the fitted curve at half-maximal effect; % is scaled to controls: 0 for no effect and ±100 for the full control effect
Target sequence (P15428 whole entry, looked up): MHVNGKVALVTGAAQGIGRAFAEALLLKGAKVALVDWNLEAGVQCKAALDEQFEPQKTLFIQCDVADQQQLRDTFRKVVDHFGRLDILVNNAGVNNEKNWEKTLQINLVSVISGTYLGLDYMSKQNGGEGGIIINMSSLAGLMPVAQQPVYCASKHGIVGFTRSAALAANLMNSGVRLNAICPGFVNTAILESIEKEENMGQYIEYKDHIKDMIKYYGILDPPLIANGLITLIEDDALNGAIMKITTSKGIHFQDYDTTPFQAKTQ
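NADH formation kinetics: reaction with 30 uM PGE2 and 1 mM NAD+ (final), 20 nM enzyme, Tris-HCl pH 8 with Tween 20, after 15 min compound preincubation at room temperature. Fluorescence change, last versus first of five reads.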
CBFb RUNX1 block – qHTS Assay for Compounds Blocking the Interaction Between CBF-beta and RUNX1 for the Treatment of Acute Myeloid Leukemia | Runt-related transcription factor 1 (Homo sapiens) + Core-binding factor subunit beta … | AlphaScreen CBFb-His/RUNX1-biotin binding, biochemical | Potency, µM (doses to about 59.8 µM), for the others: at the highest dose activity, negative = inhibition, most hits filed as inhibitors | 230,000 tested, under 10 active | AID 1477, 2009; also: % of control where 0% means no effect
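Proteins preincubated together for 20 min at RT before compound addition; 15 min later, nickel and streptavidin beads were added and left 90 min prior to AlphaScreen measurement.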
HTT ATP protect – qHTS Multiplex Assay to Identify Dual Action Probes in a Cell Model of Huntington: Cytoprotection (ATP). PC12 HTT-Q103 induced, cytoprotection, ATP luminescence, 40 h. Potency, µM (doses to about 56.4 µM), inactives show cytoprotection (ATP increase), actives largely listed as activators. 0.14% of 230,000 active. AID 1471, 2008; also: potency is read from the fitted curve at half-maximal effect; % of control where 0% means no effect; nearly all actives have a fitted effect of over 45% in size
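Rat PC12, Q103 Htt exon1-GFP fusion, ecdysone promoter; tebufenozide inducer 100 nM final; compound titration; qHTS, 1500 cells/well; ATPlite luminescent read.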
Starred values were filed as active, the others as inactive; ? = inconclusive; nt = no result shown; [ ] = another dose, or the depositor's remark. Unless noted, calls follow the shape of the dose curve; as a rule, active = well fitted curve in the direction sought with a large enough effect; inconclusive = small, poorly fitted or top-dose-only effect, or another doubt; inactive = no such curve, though single readings can be large; an effect the other way counts as inactive or inconclusive.

SMILES	JMJD2E inh	ALDH1A1 block	HttQ103 aggreg	HPGD inh	CBFb RUNX1 block	HTT ATP protect
Cc1nc(C)c(C(=O)N/N=C/c2cc(Br)ccc2O)s1	22.4µM*	nt	1.26µM*	nt	2.6%	-49.5%[10 µM]
CC(=O)NC(=O)COC(=O)c1ccc2ncsc2c1	-1.0%	3.4%	18.7%	nt	?	-7.3%
Nc1nc(SCc2ccc([N+](=O)[O-])cc2)c2ncn([C@@H]3O[C@H](CO)[C@H](O)[C@H]3O)c2n1	-1.4%	-12.6%	nt	25.1µM*	?	nt
COc1cc([N+](=O)[O-])ccc1NC(=O)CN1CCOCC1	6.4%	-88.1%	1.4%	nt	0.7%	nt
O=C(CCCSc1nc2ccccc2c(=O)[nH]1)c1ccccc1	5.0%	4.9%	1.5%	nt	2.5%	-40.2%
Cc1ccc2[nH]c(=O)c(CN(Cc3ccccc3)Cc3nnnn3C3CCCC3)cc2c1	?	14.1µM*	?	-8.2%	7.1%	-11.6%[10 µM]
N#Cc1cc2c(nc1SCC(O)CS(=O)(=O)Cc1ccc(Cl)cc1)CCCC2 (stereo not given)	-16.6%	?	?	-25.2%	-1.6%	-67.5%
Cc1cc(Br)ccc1OCCCCN1CCCCC1	-1.8%	?	-4.8%[9.22 µM]	nt	11.3%	10.0%[10 µM]
CCC(C(=O)O)N1C(=O)C2CCCCC2C1=O (stereo not given)	7.2%	nt	0.4%[9.22 µM]	nt	7.1%	4.7%[10 µM]
COc1cc(/C=C(\C#N)C(N)=O)ccc1OCc1c(C)no[n+]1[O-]	-21.3%	?	16.6%[9.22 µM]	nt	15.2%	-12.5%[10 µM]
CCN1CCc2c(sc(NC(=O)Nc3ccc(Cl)c(Cl)c3)c2C(N)=O)C1	?	-1.0%	11.2µM*	-17.0%	?	nt
CCOC(=O)C1CCCN(C(=O)c2sc3nc(C)nc(N(CC)CC)c3c2C)C1 (stereo not given)	6.9%	3.0%	-0.1%	14.1µM*	0.4%	3.1%[10 µM]
COc1ccc(CNC(=O)CN(CCC(C)C)S(=O)(=O)c2ccc3c(c2)OCCO3)cc1	-8.7%	-1.1%	?	-11.9%	-0.8%	20.2%[10 µM]
COc1ccc2c(c1)[N+](C)(C)C(C)(C)C=C2C	20µM*	5.5%	-14.0%	nt	1.3%	-60.1%
CN(C)C=Nc1c(C(=O)c2ccccc2)sc2nccc(N(C)C)c12	?	?	6.31µM*	-15.5%	13.5%	nt
COc1ccccc1NC(=S)NNC(=O)c1nn(C)c(C)c1Cl	14.1µM*	-7.5%	-24.1%	-8.0%	-10.3%	-6.9%
COc1ccc(C2CC(=O)C3=C(C2)Nc2ccccc2NC3c2coc3ccccc3c2=O)cc1OC (stereo not given)	6.7%	10µM*	-0.3%	-9.7%	-15.4%	-1.3%[10 µM]
O=C(c1cnn(C(=O)c2cccc(S(=O)(=O)N3CCOCC3)c2)c1)c1ccccc1O	6.0%	3.55µM*	-23.4%	nt	-3.6%	-10.8%
COc1ccc(S(=O)(=O)N2CCN(c3ccc(C)cc3C)CC2)cc1OC	0.0%	-8.0%	35.5µM*	-21.2%	13.6%	16.6%
OC(COC(c1ccc(Cl)cc1)c1ccc(Cl)cc1)CN1CCN(c2ccccn2)CC1 (stereo not given)	?	-13.7%	31.6µM*	-18.2%	-18.9%	16.8%[10 µM]
O[C@@H]1COC(Nc2ccc(N=Nc3ccccc3)cc2)C[C@@H]1O (stereo not given in full)	4.5%	nt	-9.6%[9.22 µM]	nt	-14.7%	-14.1%[10 µM]
O=[N+]([O-])c1cnn(-c2nc(-c3cccs3)cc(C(F)(F)F)n2)c1	-11.7%	-12.0%	-3.2%	nt	-20.2%	-5.3%[10 µM]
COc1cc2nc(CN(C)CC(=O)Nc3ccc(N4CCOCC4)cc3)[nH]c(=O)c2cc1OC	4.1%	28.2µM*	21.2%	?	-1.0%	3.5%
COc1ccc(C(=O)[C@H]2[C@H]3[C@@H](C(=O)[C@@H]4OC[C@H]3O4)[C@H]3C=Cc4ccccc4N32)c(OC)c1	nt	nt	nt	nt	nt	-2.8%
COc1ccc(C(=O)C2CCCN(C3Cc4ccccc4C3)C2)c(OC)c1 (stereo not given)	-1.9%	-5.7%	-1.2%[9.22 µM]	nt	4.3%	-9.3%[10 µM]
SMILES	JMJD2E inh	ALDH1A1 block	HttQ103 aggreg	HPGD inh	CBFb RUNX1 block	HTT ATP protect
CCOc1ccccc1Nc1nc(-c2sc(NC(=O)c3ccc([N+](=O)[O-])cc3)nc2C)cs1	5.6%	0.794µM*	-2.3%	-2.9%	-22.3%	-87.7%
Cc1cc(C)c2c(=O)[nH]c(SCC(=O)N3CCCCC3)nc2n1	?	?	-2.6%[9.22 µM]	?	2.1%	-10.2%
C/C(C=O)=C/c1ccccc1	nt	?	nt	-2.2%	17.1%[21.7 µM]	-17.7%
CCOC(=O)c1c(NC(=O)CSc2nc3cccnc3n2C)sc(C(C)=O)c1C	3.5%	-2.2%	-22.8%	-21.2%	4.0%	-28.4%
c1ccc(-c2nnc(-c3ccccn3)s2)nc1	2.82µM*	nt	6.5%[9.22 µM]	nt	?	-40.6%[10 µM]
O=C1NCCCC1C(=O)N/N=C/c1cc([N+](=O)[O-])ccc1O (stereo not given)	10µM*	nt	5.5%[9.22 µM]	nt	?	10.8%[10 µM]
COC(=O)C1=C(C)NC(=S)NC1c1ccc(-c2cccc(Cl)c2)o1 (stereo not given)	-14.4%	2µM*	-8.5%	-27.7%	-0.1%	nt
COc1ccc(-c2cc(C(=O)N3CC4(C)CC3CC(C)(C)C4)no2)cc1OC (stereo not given)	-4.0%	-14.8%	-11.8%	-24.5%	0.4%	-80.8%
O=C(COC(=O)c1ccc2c(=O)n3c(nc2c1)CCC3)NC1CCS(=O)(=O)C1 (stereo not given)	?	-2.7%	0.0063µM*	nt	-8.0%	-24.4%
CC(=O)N1N=C(c2ccco2)CC1c1cccs1 (stereo not given)	-21.8%	3.55µM*	?	-14.9%	-20.7%	4.8%[10 µM]
Cc1cc(C)nc(NS(=O)(=O)c2ccc(Br)s2)c1	?	25.1µM*	?	?	1.4%	-17.7%
CC(=O)c1cccc(NC(=O)C2C(c3ccccc3)C2(Cl)Cl)c1 (stereo not given)	-3.0%	-1.0%	-0.8%	nt	26.5%	-24.1%
COc1ccccc1/C=C/C1(C(=O)NC2CCCC2)CC(=O)N1c1ccc(C)cc1 (stereo not given)	41.5%	?	?	-7.9%	-3.1%	12.0%[1.9 µM]
COC(=O)c1cc(-c2ccc(Cl)cc2Cl)n[nH]1	1.4%	5.6%	6.4%	nt	3.5%	nt
Cc1ccccc1NS(=O)(=O)c1cc(C(=O)NCc2ccco2)ccc1C	5.2%	4.0%	-1.3%	2.0%	-4.3%	-29.9%
CC1=C([N+](=O)[O-])C(c2ccccc2)C2=C(N1)c1ccccc1C2=O (stereo not given)	-5.1%	?	-18.9%	22.4µM*	?	-68.3%
